Source: PubChem BioAssay (EPA / NIEHS)
The source made the active and inactive calls. How the source made its calls: active means hit-call score of the fitted dose curve at least 0.9, where 1 is the maximum; inactive means score below 0.9.

Columns and labels:
[1] = target: Transcription factor E2F1 (Homo sapiens) (UniProt Q01094); test: ATG_E2F_CIS: Attagene CIS-FACTORIAL HepG2 Assay for human E2F Transcription Factor 1 (AID 2282935); settings: HepG2 Attagene cis-reporter, E2F reporter RNA transcripts; actives raise or lower the signal
Sequence of Transcription factor E2F1 (Homo sapiens) (Q01094 whole entry, looked up): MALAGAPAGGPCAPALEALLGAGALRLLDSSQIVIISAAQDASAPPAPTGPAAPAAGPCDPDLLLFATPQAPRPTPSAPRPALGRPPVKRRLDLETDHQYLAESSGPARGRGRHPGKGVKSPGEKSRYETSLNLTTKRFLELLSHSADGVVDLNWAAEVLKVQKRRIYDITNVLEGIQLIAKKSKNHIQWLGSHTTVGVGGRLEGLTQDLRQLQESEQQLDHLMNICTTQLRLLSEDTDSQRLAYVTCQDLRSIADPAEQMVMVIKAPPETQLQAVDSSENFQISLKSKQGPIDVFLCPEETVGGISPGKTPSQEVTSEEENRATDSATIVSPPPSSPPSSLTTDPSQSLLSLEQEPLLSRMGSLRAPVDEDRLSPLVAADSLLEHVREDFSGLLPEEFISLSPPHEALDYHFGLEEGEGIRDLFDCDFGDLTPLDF
Summary of the method: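 Multiplexed cis-reporter assay: HepG2, transient transfection, 24 h dosing, mRNA quantitation by labeled RT-PCR and CE.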

[2] = ATG_E_Box_CIS: Attagene CIS-FACTORIAL HepG2 Assay for human Enhancer Box (E-box) (AID 2282936); settings: HepG2 E-box cis-reporter transcription, actives raise or lower the signal
Summary of the method: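 Multiplexed CIS reporter system in transiently transfected HepG2 cells measures native transcription factor activity. Reporter RNA after 24 h exposure is profiled by RT-PCR-capillary electrophoresis.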

[3] = ATG_M_61_CIS: Attagene CIS-FACTORIAL HepG2 Assay for M61 Transcription Factor (Internal Marker) (AID 2282937); settings: HepG2 Attagene CIS-FACTORIAL M61 internal marker reporter; actives raise or lower the signal
Summary of the method: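 Fluorescence from labelled cDNA fragments, separated by capillary electrophoresis, quantifies reporter induction. HepG2 cells bearing transiently transfected cis-promoter MRTUs were incubated with test chemical for 24 h; DMSO defined baseline for gain/loss fitting.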

[4] = ATG_M_19_CIS: Attagene CIS-FACTORIAL HepG2 Assay for M19 Transcription Factor (Internal Marker) (AID 2282939); settings: HepG2 Attagene CIS-FACTORIAL M19 internal marker reporter; actives raise or lower the signal
Summary of the method: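 Transfect HepG2 with MRTU reporter library → dose chemical, 24 h → isolate total RNA, reverse-transcribe with oligo(dT) → PCR, 6-FAM label, HpaI cut (2 h, 37 C) → capillary electrophoresis. Bidirectional fit vs DMSO.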

[5] = ATG_ERE_CIS: Attagene CIS-FACTORIAL HepG2 Assay for Estrogen Response Element (ERE) (AID 2282940); settings: HepG2 ERE cis-reporter, Attagene RNA transcript; actives raise or lower the signal
Summary of the method: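 Transient MRTU transfection of human HepG2; cis-element promoters; 24 h dosing; total RNA → RT (oligo dT) → PCR → 6-FAM primer extension → HpaI digest → CE fluorescence. Bidirectional fit, DMSO baseline.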

[6] = ATG_Ets_CIS: Attagene CIS-FACTORIAL HepG2 Assay for human Erythroblast Transformation Specific (ETS) (AID 2282941); settings: HepG2 ETS cis-reporter transcription, actives raise or lower the signal
Summary of the method: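 Steps: transfect HepG2 with multiple reporter units; treat compound 24 h; isolate RNA, DNase-treat, reverse-transcribe; PCR-amplify, label with 6-FAM, digest with HpaI; separate by capillary electrophoresis. Activity fitted both directions versus DMSO.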

[7] = target: Hepatocyte nuclear factor 3-beta (Homo sapiens) (UniProt Q9Y261); test: ATG_FoxA2_CIS: Attagene CIS-FACTORIAL HepG2 Assay for human Forkhead box A2 (FOXA2) (AID 2282942); settings: HepG2 cis-reporter transcription factor activity, 24 h; actives raise or lower the signal
Sequence of Hepatocyte nuclear factor 3-beta (Homo sapiens) (Q9Y261 whole entry, looked up): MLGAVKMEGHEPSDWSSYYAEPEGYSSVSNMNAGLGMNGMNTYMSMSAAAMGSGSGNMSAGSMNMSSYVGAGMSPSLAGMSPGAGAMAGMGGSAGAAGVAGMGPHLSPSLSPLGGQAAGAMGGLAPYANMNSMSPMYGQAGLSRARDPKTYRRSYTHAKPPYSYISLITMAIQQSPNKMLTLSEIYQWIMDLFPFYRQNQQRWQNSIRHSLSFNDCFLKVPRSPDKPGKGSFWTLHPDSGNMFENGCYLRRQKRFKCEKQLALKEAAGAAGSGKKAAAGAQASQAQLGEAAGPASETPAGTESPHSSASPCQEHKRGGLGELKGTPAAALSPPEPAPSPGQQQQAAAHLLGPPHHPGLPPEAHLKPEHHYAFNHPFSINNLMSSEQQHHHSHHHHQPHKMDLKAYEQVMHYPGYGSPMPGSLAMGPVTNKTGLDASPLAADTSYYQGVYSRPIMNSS
Summary of the method: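 In transiently transfected human HepG2 cells, promoter-driven reporter mRNA levels after 24 h chemical exposure are determined via RT-PCR with capillary electrophoresis. DMSO serves as baseline for bidirectional fitting.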

[8] = ATG_FoxO_CIS: Attagene CIS-FACTORIAL HepG2 Assay for human Forkhead box O (FoxO) (AID 2282943); settings: HepG2 Attagene cis-reporter, FoxO element, mRNA; actives raise or lower the signal
Summary of the method: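 HepG2 cells transiently transfected with cis-promoter-driven multiple reporter transcription units; 24 h after chemical dosing, reporter mRNA quantified by RT-PCR, fluorescent primer extension, HpaI digestion and capillary electrophoresis. Bidirectional fitting versus DMSO baseline.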

[9] = ATG_GATA_CIS: Attagene CIS-FACTORIAL HepG2 Assay for human GATA Binding Protein (AID 2282944); settings: HepG2 GATA cis-element reporter, Attagene multiplex mRNA; actives raise or lower the signal
Summary of the method: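 Transient MRTU transfection, HepG2, 24 h compound exposure. Total RNA → oligo(dT) RT → PCR → 6-FAM primer extension → HpaI cut → CE. Bidirectional fit vs DMSO.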

[10] = ATG_GLI_CIS: Attagene CIS-FACTORIAL HepG2 Assay for human Zinc Finger Protein GLI1 (AID 2282945); settings: HepG2, Attagene cis-factorial reporter mRNA, GLI element; actives raise or lower the signal
Summary of the method: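 HepG2 cells transiently transfected with cis-promoter multiplexed reporter units report endogenous transcription factor activity. After 24 h chemical exposure, reporter mRNA was quantified by RT-PCR, 6-FAM labelling, HpaI digestion and capillary electrophoresis, with bidirectional fitting against DMSO.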

[11] = target: Bile acid receptor (Homo sapiens) (UniProt Q96RI1); test: ATG_IR1_CIS: Attagene CIS-FACTORIAL HepG2 Assay for human Nuclear Receptor Subfamily 1 Group H Member 4 (NR1H4), IR1 submotif (AID 2282946); settings: IR1 reporter transcription, actives raise or lower the signal
Sequence of Bile acid receptor (Homo sapiens) (Q96RI1 whole entry, looked up): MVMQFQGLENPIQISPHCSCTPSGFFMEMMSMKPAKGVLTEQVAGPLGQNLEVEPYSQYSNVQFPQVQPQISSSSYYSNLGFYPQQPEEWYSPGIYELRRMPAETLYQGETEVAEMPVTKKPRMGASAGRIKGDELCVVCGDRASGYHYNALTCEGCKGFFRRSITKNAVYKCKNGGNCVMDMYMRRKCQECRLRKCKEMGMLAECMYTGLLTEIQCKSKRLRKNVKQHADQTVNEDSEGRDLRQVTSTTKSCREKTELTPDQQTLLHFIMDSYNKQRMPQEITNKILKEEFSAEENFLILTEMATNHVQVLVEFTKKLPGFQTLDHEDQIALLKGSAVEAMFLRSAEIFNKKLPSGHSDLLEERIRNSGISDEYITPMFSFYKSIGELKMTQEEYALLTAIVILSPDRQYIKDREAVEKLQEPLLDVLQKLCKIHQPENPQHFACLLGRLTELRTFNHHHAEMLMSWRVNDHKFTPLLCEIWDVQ
Summary of the method: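 Transient MRTU transfection, HepG2; 24 h dosing; RNA → RT-PCR → 6-FAM primer extension → HpaI digest → capillary electrophoresis fluorescence. Gain/loss of signal fitted relative to DMSO.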

[12] = ATG_GRE_CIS: Attagene CIS-FACTORIAL HepG2 Assay for human Glucocorticoid Response Elements (GRE) (AID 2282947); settings: HepG2 GRE cis-reporter, Attagene multiplex mRNA; actives raise or lower the signal
Summary of the method: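 Following 24 h chemical exposure of transiently transfected HepG2 cells, total RNA was reverse-transcribed and reporter cDNA amplified, fluorescently labelled and sized by capillary electrophoresis. Signal gain or loss was fitted relative to DMSO vehicle.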

[13] = ATG_ISRE_CIS: Attagene CIS-FACTORIAL HepG2 Assay for human Interferon Regulatory Factor 1 (IRF1) binding to an Interferon-Stimulated Response Element (ISRE) (AID 2282948); settings: HepG2 ISRE cis-reporter (Attagene), mRNA transcription readout; actives raise or lower the signal
Summary of the method: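 Transfected HepG2 (multiple reporter transcription units, cis elements) dosed 24 h. RNA → oligo(dT) RT → PCR → 6-FAM primer extension → HpaI → CE. DMSO = negative control/baseline.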

[14] = ATG_M_32_CIS: Attagene CIS-FACTORIAL HepG2 Assay for M32 Transcription Factor (Internal Marker) (AID 2282949); settings: HepG2 Attagene cis-factorial M32 reporter, mRNA; actives raise or lower the signal;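 further: background control marker of the multiplexed CIS panel rather than a real target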
Summary of the method: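 HepG2 cells transiently transfected with multiplexed cis-regulated reporter units, dosed 24 h. Reporter mRNA quantified by RT-PCR, 6-FAM labelling, HpaI digestion and capillary electrophoresis; bidirectional fit vs DMSO.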

[15] = ATG_M_06_CIS: Attagene CIS-FACTORIAL HepG2 Assay for M06 Transcription Factor (Internal Marker) (AID 2282950); settings: HepG2 Attagene CIS-FACTORIAL M06 internal marker reporter; actives raise or lower the signal
Summary of the method: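 Read-out is fluorescence of labelled reporter cDNA fragments resolved by capillary electrophoresis after RT-PCR. Cells: HepG2 carrying transfected cis-promoter reporter units, treated 24 h. Gain or loss of signal fitted relative to DMSO.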

[16] = target: Hypoxia-inducible factor 1-alpha (Homo sapiens) (UniProt Q16665); test: ATG_HIF1a_CIS: Attagene CIS-FACTORIAL HepG2 Assay for human Hypoxia Inducible Factor 1 (HIF1A) (AID 2282951); settings: HepG2 Attagene cis-factorial HIF1a reporter transcription; actives raise or lower the signal
Sequence of Hypoxia-inducible factor 1-alpha (Homo sapiens) (Q16665 whole entry, looked up): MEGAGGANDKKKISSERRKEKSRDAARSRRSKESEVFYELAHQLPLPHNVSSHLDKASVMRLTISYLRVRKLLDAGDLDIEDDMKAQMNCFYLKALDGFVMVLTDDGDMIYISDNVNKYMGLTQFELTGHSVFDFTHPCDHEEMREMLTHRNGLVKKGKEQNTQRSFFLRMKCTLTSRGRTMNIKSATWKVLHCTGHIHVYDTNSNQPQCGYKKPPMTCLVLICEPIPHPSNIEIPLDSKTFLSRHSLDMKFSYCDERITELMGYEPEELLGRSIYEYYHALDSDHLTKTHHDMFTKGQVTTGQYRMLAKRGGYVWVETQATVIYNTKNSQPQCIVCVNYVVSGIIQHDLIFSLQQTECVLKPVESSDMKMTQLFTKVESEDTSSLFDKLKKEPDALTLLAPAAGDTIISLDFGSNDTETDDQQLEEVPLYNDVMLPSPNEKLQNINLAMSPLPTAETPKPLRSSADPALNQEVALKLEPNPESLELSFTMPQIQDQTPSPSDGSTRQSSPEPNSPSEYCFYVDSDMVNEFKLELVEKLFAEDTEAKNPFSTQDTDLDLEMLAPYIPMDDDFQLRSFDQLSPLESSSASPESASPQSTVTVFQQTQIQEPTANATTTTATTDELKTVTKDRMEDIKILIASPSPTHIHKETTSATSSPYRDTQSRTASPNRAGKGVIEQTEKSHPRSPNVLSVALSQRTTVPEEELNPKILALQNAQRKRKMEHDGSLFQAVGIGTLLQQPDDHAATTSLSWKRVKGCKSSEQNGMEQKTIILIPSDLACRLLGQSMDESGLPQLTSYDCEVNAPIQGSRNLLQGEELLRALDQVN
Summary of the method: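 In this multiplexed cell assay, HepG2 cells bearing transfected cis reporters are dosed for 24 h and reporter mRNA is read by RT-PCR plus capillary electrophoresis; signal increases and decreases are both scored against DMSO.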

[17] = target: Hepatocyte nuclear factor 6 (Homo sapiens) (UniProt Q9UBC0); test: ATG_HNF6_CIS: Attagene CIS-FACTORIAL HepG2 Assay for human Hepatocyte Nuclear Factor 6 (HNF6) (AID 2282952); settings: HepG2 Attagene cis-factorial HNF6 reporter transcription; actives raise or lower the signal
Sequence of Hepatocyte nuclear factor 6 (Homo sapiens) (Q9UBC0 whole entry, looked up): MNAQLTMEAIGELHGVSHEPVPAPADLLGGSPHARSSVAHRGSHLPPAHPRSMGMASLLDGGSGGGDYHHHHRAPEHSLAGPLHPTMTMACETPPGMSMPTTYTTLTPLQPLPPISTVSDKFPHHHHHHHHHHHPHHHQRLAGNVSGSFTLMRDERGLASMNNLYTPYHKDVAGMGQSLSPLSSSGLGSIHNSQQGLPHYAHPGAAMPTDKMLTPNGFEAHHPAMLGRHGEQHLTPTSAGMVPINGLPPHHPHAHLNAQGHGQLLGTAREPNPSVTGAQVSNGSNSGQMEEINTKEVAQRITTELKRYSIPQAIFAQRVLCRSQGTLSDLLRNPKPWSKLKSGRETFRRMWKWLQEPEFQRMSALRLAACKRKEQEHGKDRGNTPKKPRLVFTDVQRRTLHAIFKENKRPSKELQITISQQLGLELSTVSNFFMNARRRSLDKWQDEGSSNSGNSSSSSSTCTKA
Summary of the method: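 HepG2, transient MRTU transfection (cis promoters); 24 h chemical exposure; total RNA → oligo(dT) RT → PCR → 6-FAM labelling → HpaI cut → CE; bidirectional fit vs DMSO.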

[18] = target: Heat shock factor protein 1 (Homo sapiens) (UniProt Q00613); test: ATG_HSE_CIS: Attagene CIS-FACTORIAL HepG2 Assay for human Heat Shock Transcription Factor 1 (HSE) (AID 2282953); settings: HepG2 HSE cis-reporter, Attagene RNA transcription; actives raise or lower the signal
Sequence of Heat shock factor protein 1 (Homo sapiens) (Q00613 whole entry, looked up): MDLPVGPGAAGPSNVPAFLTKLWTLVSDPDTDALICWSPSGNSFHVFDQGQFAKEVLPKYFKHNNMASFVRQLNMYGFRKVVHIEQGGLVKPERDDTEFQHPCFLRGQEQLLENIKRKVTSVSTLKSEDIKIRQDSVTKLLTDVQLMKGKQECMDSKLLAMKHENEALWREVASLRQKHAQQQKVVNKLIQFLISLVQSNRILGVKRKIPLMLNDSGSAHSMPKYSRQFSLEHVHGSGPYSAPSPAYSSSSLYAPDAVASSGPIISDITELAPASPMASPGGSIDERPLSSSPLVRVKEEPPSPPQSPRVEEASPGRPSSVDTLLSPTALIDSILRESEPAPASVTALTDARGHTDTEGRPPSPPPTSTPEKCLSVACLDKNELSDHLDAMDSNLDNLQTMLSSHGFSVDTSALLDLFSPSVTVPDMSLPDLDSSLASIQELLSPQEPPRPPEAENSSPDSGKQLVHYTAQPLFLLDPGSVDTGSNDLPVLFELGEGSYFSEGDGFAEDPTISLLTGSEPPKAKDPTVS
Summary of the method: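 HepG2, transient MRTU transfection, cis-promoter reporters (endogenous TF activity). 24 h compound. RNA → oligo(dT) RT → PCR → 6-FAM primer extension → HpaI cut → CE. Bidirectional fit vs DMSO.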

[19] = ATG_MRE_CIS: Attagene CIS-FACTORIAL HepG2 Assay for human Metal Responsive Element (MRE) (AID 2282954); settings: HepG2 MRE cis-reporter transcription, Attagene multiplex; actives raise or lower the signal
Summary of the method: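 Step one: transfect HepG2 with cis-regulated reporter units. Step two: dose 24 h. Step three: isolate RNA, RT-PCR, 6-FAM label, HpaI digest, capillary electrophoresis. Fit bidirectionally to DMSO.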

[20] = ATG_EGR_CIS: Attagene CIS-FACTORIAL HepG2 Assay for human Early Growth Response 1 (EGR1) (AID 2282938); settings: HepG2 Attagene CIS-FACTORIAL EGR reporter mRNA; actives raise or lower the signal
Summary of the method: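 Cell-based multiplex transcription assay: HepG2 carrying transfected cis-element reporter units, 24 h chemical treatment. Fluorescence from capillary electrophoresis of RT-PCR products gives mRNA levels; fitting is bidirectional relative to DMSO.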

Measured: AC50

CCOB(OCC)OCC
inactive: [1] | [2] | [3] | [4] | [5] | [6] | [7] | [8] | [9] | [10] | [11] | [12] | [13] | [14] | [15] | [16] | [17] | [18] | [19]

[Cl][Eu]([Cl])[Cl]
active: [5] 51.6 µM
inactive: [1] | [2] | [3] | [4] | [6] | [7] | [8] | [9] | [10] | [11] | [12] | [13] | [14] | [15] | [16] | [17] | [18]

C=C(C)C(=O)OCC(O)COc1ccc(C(C)(C)c2ccc(OCC(O)COC(=O)C(=C)C)cc2)cc1 (stereo unspecified)
active: [6] 100 µM | [9] 166 µM | [13] 27 µM | [16] 31.1 µM | [18] 46.9 µM | [19] 52.7 µM
inactive: [1] | [2] | [3] | [4] | [5] | [7] | [8] | [10] | [11] | [14] | [15]

COC(=O)C=Cc1ccccc1
inactive: [1] | [2] | [3] | [20] | [4] | [5] | [6] | [7] | [9] | [12] | [13] | [14] | [15] | [16] | [17] | [18] | [19]

CCCC=C(C=O)CC
inactive: [1] | [2] | [3] | [20] | [4] | [5] | [6] | [7] | [9] | [12] | [13] | [14] | [15] | [16] | [17] | [18] | [19]

CC(C)COC(=O)CC(C(=O)OCC(C)C)S(=O)(=O)O (stereo unspecified)
inactive: [1] | [2] | [3] | [20] | [4] | [5] | [6] | [7] | [9] | [10] | [13] | [14] | [15] | [16] | [17] | [18] | [19]

CC(=O)C(C)C
inactive: [1] | [2] | [3] | [4] | [5] | [6] | [7] | [8] | [9] | [13] | [14] | [15] | [16] | [18] | [19]

COCC(=O)O
inactive: [1] | [2] | [3] | [4] | [5] | [6] | [7] | [8] | [9] | [10] | [13] | [14] | [15] | [16] | [18] | [19]
